Among the data in PubChem BioAssay (NCI) are growth inhibition values, retold here.

About 79,000 compounds went through this panel and 15% of them were active in at least one assay; those are over-represented in the sample as a whole. Unmarked numbers belong to inactive results. Calls of active or inactive are those of the source. Cut-off read from the data, not from the text of the source: active = growth inhibition above about 70%; inactive = the rest.

A short description of test [1]: NCI Yeast Anticancer Drug Screen. Data for the rad50 strain (AID 155).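 Note: 0% = growth of vehicle-only cultures of the same strain.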 To be noted: S. cerevisiae rad50 strain growth inhibition, active compounds read high. An outline of the steps:
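Yeast carrying a defined DNA repair defect were exposed to test compounds, and growth was compared with vehicle-treated controls to give percent inhibition.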

Test [2] can be described thus: NCI Yeast Anticancer Drug Screen. Data for the mec2-1 strain (AID 157). To be noted: S. cerevisiae mec2-1 strain, active compounds read high. In outline: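 Growth inhibition is read against vehicle-treated controls after compound exposure of the mec2-1 yeast strain, which is defective in DNA damage repair or cell cycle control.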
A short description of test [3]: NCI Yeast Anticancer Drug Screen. Data for the sgs1 mgt1 strain (AID 161).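 Note: 0% = growth of cultures given vehicle only.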 The settings on record: S. cerevisiae sgs1 mgt1 strain, active compounds read high. In outline: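 Yeast cells carrying a defined DNA-repair defect were exposed to test compounds. Growth inhibition was measured relative to vehicle-treated controls.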
Test [4] is described as follows: NCI Yeast Anticancer Drug Screen. Data for the cln2 rad14 strain (AID 165).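 Note: 0% = growth equal to vehicle treated cultures.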 The settings on record: S. cerevisiae cln2 rad14 strain, active compounds read high. An outline of the steps:
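Growth inhibition, relative to vehicle-treated controls, is the read-out. The test organism is a yeast strain with defined genetic alterations, cln2 rad14.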

A short description of test [5]: NCI Yeast Anticancer Drug Screen. Data for the bub3 strain (AID 167). To be noted: S. cerevisiae bub3 mutant strain, active compounds read high. An outline of the steps:
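Compounds were applied to a genetically altered yeast strain carrying a cell-cycle control defect. Growth inhibition was scored against vehicle-treated controls.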

The nature of test [6]: NCI Yeast Anticancer Drug Screen. Data for the mlh1 rad18 strain (AID 175). The settings on record: S. cerevisiae mlh1 rad18 strain growth inhibition, active compounds read high. An outline of the steps:
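Cells of a genetically altered yeast strain, deficient in DNA damage repair, were treated with compound. Their growth was then compared with that of vehicle-treated cultures to give inhibition.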

Where [7] appears, read: at 5.0 µM (retest, dose inferred, filed as 0.5).
Setting [8] is: at 50.0 µM (retest, dose inferred, filed as 5.0).

As to `Cc1ccc(Nc2ccc(O)c3c2C(=O)c2c(O)ccc(Nc4ccc(C)cc4)c2C3=O)cc1`, the growth inhibition in test [1] (setting [7]) was 5%; in test [1] (setting [8]), 4%; in test [1] (at 50.0 µM), 10.3%; in test [2] (setting [7]), 1%; in test [2] (setting [8]), -1%; in test [2] (at 50.0 µM) it was 7.15%. The growth inhibition in test [3] (setting [7]) is 12%; in test [3] (setting [8]) it was 14%; in test [3] (at 50.0 µM), 12.8%; in test [4] (setting [7]), 0%; in test [4] (setting [8]), -1%; in test [4] (at 50.0 µM), 72.5% (active). Further, the growth inhibition in test [5] (setting [7]) was -2%; in test [5] (setting [8]) it was -5%; in test [5] (at 50.0 µM), -3.8%; in test [6] (setting [7]) it was -2%; in test [6] (setting [8]) it was -65%; in test [6] (at 50.0 µM), 17.4%.

With `S=C1NC2=C(COc3ccccc32)C(c2ccc(Cl)cc2)N1` (stereo not given), the growth inhibition in test [1] (setting [7]) was 59%; in test [1] (setting [8]) it was 97% (active); in test [1] (at 50.0 µM), 89.6% (active); in test [2] (setting [7]), 70% (active); in test [2] (setting [8]), 98% (active); in test [2] (at 50.0 µM), 92.5% (active). For the same compound, the growth inhibition in test [3] (setting [7]) was 85% (active); in test [3] (setting [8]) it was 98% (active); in test [3] (at 50.0 µM) it was 92.5% (active); in test [4] (setting [7]), 69%; in test [4] (setting [8]), 97% (active); in test [4] (at 50.0 µM), 90.5% (active). The growth inhibition is 92% (active) in test [5] (setting [7]); 98% (active) in test [5] (setting [8]); 90.8% (active) in test [5] (at 50.0 µM); 86% (active) in test [6] (setting [7]); 97% (active) in test [6] (setting [8]); 83.1% (active) in test [6] (at 50.0 µM).

Consider `COc1cc(/C=C2\SC(=S)N(/C=C/c3nc4ccccc4[nH]c3=O)C2=O)cc(OC)c1OC`, for which the growth inhibition was -9% in test [1] (setting [7]); 57% in test [1] (setting [8]); 8.55% in test [1] (at 50.0 µM); -10% in test [2] (setting [7]); 45% in test [2] (setting [8]); 14.7% in test [2] (at 50.0 µM). The growth inhibition in test [3] (setting [7]) is -3%; in test [3] (setting [8]) it was 24%; in test [3] (at 50.0 µM) it was 63.1%; in test [4] (setting [7]), -29%; in test [4] (setting [8]) it was 58%; in test [4] (at 50.0 µM), 34.5%. Moreover, the growth inhibition in test [5] (setting [7]) was -8%; in test [5] (setting [8]), 44%; in test [5] (at 50.0 µM), -4.8%; in test [6] (setting [7]), 3%; in test [6] (setting [8]), 42%; in test [6] (at 50.0 µM), 55.1%.

In the case of `CCCCCCCCc1cc(Cl)c(O)c(Cl)c1`, the growth inhibition is 3% in test [1] (setting [7]); 75% (active) in test [1] (setting [8]); 99.5% (active) in test [1] (at 50.0 µM); -8% in test [2] (setting [7]); 90% (active) in test [2] (setting [8]); 99.6% (active) in test [2] (at 50.0 µM). Besides, the growth inhibition was -14% in test [3] (setting [7]); 98% (active) in test [3] (setting [8]); 99.2% (active) in test [3] (at 50.0 µM); -13% in test [4] (setting [7]); 97% (active) in test [4] (setting [8]); 99.6% (active) in test [4] (at 50.0 µM). In addition, the growth inhibition in test [5] (setting [7]) was -11%; in test [5] (setting [8]), 66%; in test [5] (at 50.0 µM) it was 98.7% (active); in test [6] (setting [7]), -10%; in test [6] (setting [8]) it was 98% (active); in test [6] (at 50.0 µM), 99.3% (active).

Turning to `c1ccc2sc(SSN3CC4CCC(CC4)C3)nc2c1`, the growth inhibition in test [1] (setting [7]) is 37%; in test [1] (setting [8]) it was 91% (active); in test [1] (at 50.0 µM) it was 56.6%; in test [2] (setting [7]) it was 19%; in test [2] (setting [8]), 93% (active); in test [2] (at 50.0 µM), 80.8% (active). Also, the growth inhibition in test [3] (setting [7]) is 75% (active); in test [3] (setting [8]), 97% (active); in test [3] (at 50.0 µM) it was 86.4% (active); in test [4] (setting [7]), 38%; in test [4] (setting [8]) it was 89% (active); in test [4] (at 50.0 µM), 21.6%. The growth inhibition in test [5] (setting [7]) is 55%; in test [5] (setting [8]), 96% (active); in test [5] (at 50.0 µM) it was 83.7% (active); in test [6] (setting [7]), 19%; in test [6] (setting [8]), 89% (active); in test [6] (at 50.0 µM) it was 80.7% (active).

As to `CC1(C)OCC(COC(c2ccccc2)(c2ccccc2)c2ccccc2)O1` (stereo not given), the growth inhibition is -7% in test [1] (setting [7]); 14% in test [1] (setting [8]); 21.1% in test [1] (at 50.0 µM); -6% in test [2] (setting [7]); 12% in test [2] (setting [8]); 4.65% in test [2] (at 50.0 µM). In addition, the growth inhibition in test [3] (setting [7]) was -9%; in test [3] (setting [8]) it was 2%; in test [3] (at 50.0 µM), -0.5%; in test [4] (setting [7]), -4%; in test [4] (setting [8]), 16%; in test [4] (at 50.0 µM) it was -33%. The growth inhibition was -2% in test [5] (setting [7]); 63% in test [5] (setting [8]); 40.2% in test [5] (at 50.0 µM); -5% in test [6] (setting [7]); 28% in test [6] (setting [8]); 43.6% in test [6] (at 50.0 µM).

Take `C=C1C(=O)OC2CC3(C)CCCC(C)C3=CC12` (stereo not given): the growth inhibition in test [1] (setting [7]) is 18%; in test [1] (setting [8]), 27%; in test [1] (at 50.0 µM), 49.5%; in test [2] (setting [7]), 10%; in test [2] (setting [8]), 56%; in test [2] (at 50.0 µM) it was 46.9%. Also, the growth inhibition was 15% in test [3] (setting [7]); 49% in test [3] (setting [8]); 80% (active) in test [3] (at 50.0 µM); 7% in test [4] (setting [7]); 25% in test [4] (setting [8]); 16.2% in test [4] (at 50.0 µM). Moreover, the growth inhibition is 14% in test [5] (setting [7]); 63% in test [5] (setting [8]); 78.8% (active) in test [5] (at 50.0 µM); 14% in test [6] (setting [7]); 41% in test [6] (setting [8]); 25% in test [6] (at 50.0 µM).

`Cc1ccc(NC(=S)C#N)cc1Cl`: the growth inhibition was 46% in test [1] (setting [7]); 44% in test [1] (setting [8]); 56.7% in test [1] (at 50.0 µM); 34% in test [2] (setting [7]); 44% in test [2] (setting [8]); 43.4% in test [2] (at 50.0 µM). Also, the growth inhibition was 41% in test [3] (setting [7]); 60% in test [3] (setting [8]); 77.3% (active) in test [3] (at 50.0 µM); 37% in test [4] (setting [7]); 40% in test [4] (setting [8]); 46.1% in test [4] (at 50.0 µM). Further, the growth inhibition is 46% in test [5] (setting [7]); 45% in test [5] (setting [8]); 69.9% in test [5] (at 50.0 µM); 45% in test [6] (setting [7]); 53% in test [6] (setting [8]); 4.7% in test [6] (at 50.0 µM).

For `O=Nc1ccc2ccccc2c1O`, the growth inhibition was -3% in test [1] (setting [7]); 64% in test [1] (setting [8]); 85.7% (active) in test [1] (at 50.0 µM); 3% in test [2] (setting [7]); 88% (active) in test [2] (setting [8]); 89.8% (active) in test [2] (at 50.0 µM). Moreover, the growth inhibition in test [3] (setting [7]) was -6%; in test [3] (setting [8]), 37%; in test [3] (at 50.0 µM) it was 86.8% (active); in test [4] (setting [7]), 25%; in test [4] (setting [8]), 63%; in test [4] (at 50.0 µM) it was 58.5%. Besides, the growth inhibition was 3% in test [5] (setting [7]); 93% (active) in test [5] (setting [8]); 89.5% (active) in test [5] (at 50.0 µM); 14% in test [6] (setting [7]); 93% (active) in test [6] (setting [8]); 84% (active) in test [6] (at 50.0 µM).

With `CCCCCCCCCCCC1N=C(N)N=C(N)N1c1cccc(Br)c1` (stereo not given), the growth inhibition is 99% (active) in test [1] (setting [7]); 97% (active) in test [1] (setting [8]); 97.5% (active) in test [1] (at 50.0 µM); 100% (active) in test [2] (setting [7]); 97% (active) in test [2] (setting [8]); 97.7% (active) in test [2] (at 50.0 µM). The growth inhibition was 98% (active) in test [3] (setting [7]); 98% (active) in test [3] (setting [8]); 99.2% (active) in test [3] (at 50.0 µM); 99% (active) in test [4] (setting [7]); 96% (active) in test [4] (setting [8]); 96.2% (active) in test [4] (at 50.0 µM). The growth inhibition in test [5] (setting [7]) is 99% (active); in test [5] (setting [8]), 98% (active); in test [5] (at 50.0 µM), 97% (active); in test [6] (setting [7]), 99% (active); in test [6] (setting [8]), 97% (active); in test [6] (at 50.0 µM), 98.3% (active).
